PubChem BioAssay AID1159580 (chemical genetic matrix, 2015)
The campaign covered roughly 5,500 compounds. About 2,000 (36%) were called active. About 18% were inconclusive and are not listed. Rule as the data show it: active = normalized growth mostly below about 0.91 (no sharp cut-off); inconclusive = no clear call, values can overlap the other calls; inactive = mostly above about 0.92. This is one part of the list.

Experiment: chemical genetic growth profiling, strain panel (AID 1159580);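 also: tested at 20 µM; growth read once vehicle control cultures reached saturation at 30 °C; 1 = growth at the plate median or of vehicle wells; lower values mean less growth of the strain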
Conditions: growth OD
[1] = S. cerevisiae deletion strains, locus YBR229C, strain ROT2, stronger effect = lower value
[2] = S. cerevisiae deletion strains, locus YDL101C, strain DUN1, stronger effect = lower value
[3] = S. cerevisiae deletion strains, locus YDR150W, strain NUM1, stronger effect = lower value
[4] = S. cerevisiae deletion strains, locus YEL061C, strain CIN8, stronger effect = lower value
[5] = S. cerevisiae deletion strains, locus YHR030C, strain SLT2, stronger effect = lower value
[6] = S. cerevisiae deletion strains, locus YJR043C, strain POL32, stronger effect = lower value
[7] = S. cerevisiae deletion strains, locus YJR075W, strain HOC1, stronger effect = lower value
[8] = S. cerevisiae deletion strains, locus YLR039C, strain RIC1, stronger effect = lower value
[9] = S. cerevisiae deletion strains, locus YLR262C, strain YPT6, stronger effect = lower value
[10] = S. cerevisiae deletion strains, locus YMR307W, strain GAS1, stronger effect = lower value
[11] = S. cerevisiae deletion strains, locus YNL153C, strain GIM3, stronger effect = lower value
[12] = S. cerevisiae deletion strains, locus YOL006C, strain TOP1, stronger effect = lower value
[13] = S. cerevisiae deletion strains, locus YPL055C, strain LGE1, stronger effect = lower value
[14] = S. cerevisiae deletion strains, locus YPL241C, strain CIN2, stronger effect = lower value
[15] = S. cerevisiae deletion strains, locus YAL040C, strain CLN3, stronger effect = lower value
[16] = S. cerevisiae deletion strains, locus YCL061C, strain MRC1 (second series), stronger effect = lower value
[17] = S. cerevisiae deletion strains, locus YDR363W, strain ESC2, stronger effect = lower value
[18] = S. cerevisiae deletion strains, locus YER002W, strain NOP16, stronger effect = lower value
[19] = S. cerevisiae deletion strains, locus YGR078C, strain PAC10, stronger effect = lower value
[20] = S. cerevisiae deletion strains, locus YNL175C, strain NOP13, stronger effect = lower value
[21] = S. cerevisiae deletion strains, locus YNL197C, strain WHI3, stronger effect = lower value
[22] = S. cerevisiae deletion strains, locus YNL224C, strain SQS1, stronger effect = lower value
[23] = S. cerevisiae deletion strains, locus YOR083W, strain WHI5 (second series), stronger effect = lower value
[24] = S. cerevisiae deletion strains, locus YAL013W, strain DEP1, stronger effect = lower value
[25] = S. cerevisiae deletion strains, locus YMR263W, strain SAP30, stronger effect = lower value
[26] = S. cerevisiae deletion strains, locus YNL322C, strain KRE1, stronger effect = lower value

Measured: normalized growth

CC12CCC3c4ccc(OCc5ccccc5)cc4CCC3C1C[C@@H](O)[C@@H]2O (some centres not stated)
inactive: S. cerevisiae deletion strains, locus YBR021W, strain FUR4, stronger effect = lower value 0.995
active: [1] 0.0599 | S. cerevisiae deletion strains, locus YCL029C, strain bik1, stronger effect = lower value 0.0651 | S. cerevisiae deletion strains, locus YDL035C, strain GPR1, stronger effect = lower value 0.1 | S. cerevisiae deletion strains, locus YDL074C, strain BRE1, stronger effect = lower value 0.0834 | [2] 0.0689 | S. cerevisiae deletion strains, locus YDL134C, strain PPH21, stronger effect = lower value 0.055 | S. cerevisiae deletion strains, locus YDL185W, strain tfp1, stronger effect = lower value 0.058 | S. cerevisiae deletion strains, locus YDL192W, strain arf1, stronger effect = lower value 0.0627 | S. cerevisiae deletion strains, locus YDR101C, strain arx1, stronger effect = lower value 0.127 | [3] 0.355 | S. cerevisiae deletion strains, locus YDR162C, strain NBP2, stronger effect = lower value 0.0538 | S. cerevisiae deletion strains, locus YDR318W, strain mcm21, stronger effect = lower value 0.076 | S. cerevisiae deletion strains, locus YDR388W, stronger effect = lower value 0.066 | S. cerevisiae deletion strains, locus YDR502C, strain sam2, stronger effect = lower value 0.0938 | [4] 0.0518 | S. cerevisiae deletion strains, locus YER110C, stronger effect = lower value 0.0937 | S. cerevisiae deletion strains, locus YER155C, strain BEM2, stronger effect = lower value 0.0637 | S. cerevisiae deletion strains, locus YER167W, strain BCK2, stronger effect = lower value 0.0557 | S. cerevisiae deletion strains, locus YGL078C, strain dbp3, stronger effect = lower value 0.106 | S. cerevisiae deletion strains, locus YGL086W, strain mad1, stronger effect = lower value 0.0655 | S. cerevisiae deletion strains, locus YGL248W, strain PDE1, stronger effect = lower value 0.0599 | S. cerevisiae deletion strains, locus YGR135W, strain pre9, stronger effect = lower value 0.265 | S. cerevisiae deletion strains, locus YGR252W, strain gcn5, stronger effect = lower value 0.133 | [5] 0.0559 | S. cerevisiae deletion strains, locus YHR079C, strain IRE1 (second series), stronger effect = lower value 0.0829 | S. cerevisiae deletion strains, locus YHR094C, strain hxt1, stronger effect = lower value 0.0776 | S. cerevisiae deletion strains, locus YHR129C, strain ARP1, stronger effect = lower value 0.0606 | S. cerevisiae deletion strains, locus YHR200W, strain rpn10, stronger effect = lower value 0.0742 | S. cerevisiae deletion strains, locus YIL066C, strain RNR3, stronger effect = lower value 0.0563 | S. cerevisiae deletion strains, locus YIL073C, strain SPO22, stronger effect = lower value 0.112 | S. cerevisiae deletion strains, locus YIL125W, strain kgd1, stronger effect = lower value 0.0668 | S. cerevisiae deletion strains, locus YIR030C, strain dcg1, stronger effect = lower value 0.104 | S. cerevisiae deletion strains, locus YJL095W, strain BCK1, stronger effect = lower value 0.062 | S. cerevisiae deletion strains, locus YJL134W, strain LCB3, stronger effect = lower value 0.0681 | S. cerevisiae deletion strains, locus YJL168C, strain set2, stronger effect = lower value 0.0842 | S. cerevisiae deletion strains, locus YJL187C, strain SWE1 (second series), stronger effect = lower value 0.0613 | [6] 0.0826 | [7] 0.0841 | S. cerevisiae deletion strains, locus YKL009W, strain mrt4, stronger effect = lower value 0.0811 | S. cerevisiae deletion strains, locus YKL068W, stronger effect = lower value 0.187 | S. cerevisiae deletion strains, locus YKL085W, strain MDH1 (second series), stronger effect = lower value 0.068 | S. cerevisiae deletion strains, locus YKL085W, strain MDH1, stronger effect = lower value 0.068 | S. cerevisiae deletion strains, locus YKL190W, strain CNB1, stronger effect = lower value 0.0552 | S. cerevisiae deletion strains, locus YKR001C, strain vps1, stronger effect = lower value 0.062 | [8] 0.0869 | S. cerevisiae deletion strains, locus YLR058C, strain SHM2, stronger effect = lower value 0.0598 | S. cerevisiae deletion strains, locus YLR102C, strain apc9, stronger effect = lower value 0.0693 | [9] 0.103 | S. cerevisiae deletion strains, locus YLR268W, strain sec22, stronger effect = lower value 0.0915 | S. cerevisiae deletion strains, locus YLR330W, strain CHS5, stronger effect = lower value 0.0559 | S. cerevisiae deletion strains, locus YLR342W, strain FKS1 (second series), stronger effect = lower value 0.0702 | S. cerevisiae deletion strains, locus YLR371W, strain rom2, stronger effect = lower value 0.0664 | S. cerevisiae deletion strains, locus YLR418C, strain cdc73, stronger effect = lower value 0.101 | S. cerevisiae deletion strains, locus YML016C, strain PPZ1, stronger effect = lower value 0.0511 | S. cerevisiae deletion strains, locus YML032C, strain rad52, stronger effect = lower value 0.0688 | S. cerevisiae deletion strains, locus YML124C, strain tub3, stronger effect = lower value 0.117 | S. cerevisiae deletion strains, locus YMR078C, strain ctf18, stronger effect = lower value 0.0734 | S. cerevisiae deletion strains, locus YMR223W, strain ubp8, stronger effect = lower value 0.0801 | [10] 0.114 | S. cerevisiae deletion strains, locus YNL067W, strain RPL9B, stronger effect = lower value 0.093 | S. cerevisiae deletion strains, locus YNL128W, strain TEP1, stronger effect = lower value 0.0726 | [11] 0.0573 | S. cerevisiae deletion strains, locus YNL233W, strain BNI4, stronger effect = lower value 0.0603 | S. cerevisiae deletion strains, locus YNL250W, strain rad50, stronger effect = lower value 0.0963 | S. cerevisiae deletion strains, locus YNL271C, strain bni1, stronger effect = lower value 0.129 | S. cerevisiae deletion strains, locus YNL298W, strain CLA4, stronger effect = lower value 0.0669 | S. cerevisiae deletion strains, locus YNL307C, strain MCK1, stronger effect = lower value 0.0674 | S. cerevisiae deletion strains, locus YNR052C, strain pop2, stronger effect = lower value 0.0752 | [12] 0.114 | S. cerevisiae deletion strains, locus YOL012C, strain htz1 0.149 | S. cerevisiae deletion strains, locus YOL147C, strain pex11, stronger effect = lower value 0.0612 | S. cerevisiae deletion strains, locus YOR061W, strain CKA2, stronger effect = lower value 0.0522 | S. cerevisiae deletion strains, locus YOR069W, strain VPS5, stronger effect = lower value 0.0556 | S. cerevisiae deletion strains, locus YOR136W, strain idh2, stronger effect = lower value 0.077 | S. cerevisiae deletion strains, locus YOR144C, strain elg1, stronger effect = lower value 0.0719 | S. cerevisiae deletion strains, locus YOR184W, strain ser1, stronger effect = lower value 0.0768 | S. cerevisiae deletion strains, locus YOR316C, strain cot1, stronger effect = lower value 0.0738 | [13] 0.0696 | [14] 0.0593 | S. cerevisiae deletion strains, locus YPR119W, strain clb2, stronger effect = lower value 0.0659 | S. cerevisiae deletion strains, locus YPR141C, strain kar3, stronger effect = lower value 0.106 | S. cerevisiae deletion strains, locus YPR163C, strain tif3, stronger effect = lower value 0.0746 | S. cerevisiae deletion strains, locus YPR167C, strain met16, stronger effect = lower value 0.0654 | S. cerevisiae deletion strains, strain wtn01, stronger effect = lower value 0.107 | S. cerevisiae strains, strain wild type, stronger effect = lower value 0.0526

COc1cc2c(cc1O)CC[C@@H]1[C@@H]2CC[C@]2(C)[C@@H](O)CC[C@@H]12
inactive: [15] 1.02 | [16] 1 | [3] 0.964 | [17] 1.02 | [18] 0.994 | [19] 1 | [7] 1.03 | [11] 0.936 | [20] 1.01 | [21] 1.03 | [22] 1.03 | [23] 0.982 | [14] 0.996

CCN(CC)C(=O)c1[nH]c(C)c(C)c1C
inactive: [24] 1.01 | [1] 1 | S. cerevisiae deletion strains, locus YCL061C, strain MRC1, stronger effect = lower value 1.01 | [2] 0.994 | [3] 1.01 | [4] 0.985 | [19] 1.01 | S. cerevisiae deletion strains, locus YGR229C, strain SMI1, stronger effect = lower value 1.02 | [5] 1 | S. cerevisiae deletion strains, locus YHR087W, strain rtc3, stronger effect = lower value 0.998 | [6] 0.997 | [7] 1.01 | [8] 1.02 | S. cerevisiae deletion strains, locus YLR058C, strain SHM2 (second series), stronger effect = lower value 1.01 | S. cerevisiae deletion strains, locus YLR085C, strain ARP6, stronger effect = lower value 1.03 | [9] 0.995 | S. cerevisiae deletion strains, locus YML094W, strain GIM5, stronger effect = lower value 1.02 | S. cerevisiae deletion strains, locus YMR219W, strain ESC1, stronger effect = lower value 1.02 | [25] 1.01 | [11] 1 | S. cerevisiae deletion strains, locus YNL298W, strain CLA4 (second series), stronger effect = lower value 1.01 | [26] 0.985 | S. cerevisiae deletion strains, locus YNR030W, strain Alg12, stronger effect = lower value 1 | [12] 1.04 | [13] 1.02 | [14] 0.994 | S. cerevisiae deletion strains, locus YPR135W, strain CTF4, stronger effect = lower value 1.06

COC(=O)[C@@H]1[C@H]2C[C@H]3c4[nH]c5ccccc5c4CCN3C[C@@H]2CC[C@@H]1O
inactive: [24] 0.98 | [15] 1.03 | [16] 0.99 | [3] 1.01 | [17] 0.981 | [18] 1 | [19] 0.987 | [7] 0.98 | [25] 0.987 | [10] 1 | [20] 1 | [21] 0.984 | [22] 0.981 | [26] 0.952 | [23] 0.975 | [13] 0.983
